# Sampled rows, rich in hits. Any-hit rate of the full collection: about 4.1%.
# rCAG binder – binders of r(CAG) RNA repeats, primary screen, biochemical, fluorescence; r(CAG) RNA repeat, TO-PRO-1 dye displacement fluorescence; inhibition, % at 3 µM; 370,000 tested, 1.3% active; AID 651821, 2012;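 active = inhibition above the plate cutoff, the mean of all test compounds on that plate plus 3 SD, cut at about 35% in these data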;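 also: 0% = DMSO alone and 100% = 100 µM mitoxantrone as full dye displacement; higher means more dye released from RNA so lower well fluorescence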
# LEDGF integ inh – blockers of LEDGF/p75-dependent integrase strand transfer – biochemical, TR-FRET, high throughput, primary screen; TR-FRET IN-LEDGF/p75 DNA integration, Eu/Cy5; HIV-1 integrase (with human LEDGF/p75); inhibition, % at 3.7 µM; AID 743269, 2014; 370,000 tested, 0.64% active;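 active = inhibition above the screen-wide mean plus 3 SD, cut at about 13% in these data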;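 also: signal is the Cy5 over europium emission ratio at 671 and 618 nm; 0% = plate median of compound wells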
# UHRF1 binding – UHRF1 methylated DNA binding inhibitors, primary screen, counter-screen for MBD2 inhibitor project, biochemical, TR-FRET, human UHRF1, single concentration. UHRF1 binding to methylated oligo. inhibition, % at 4.4 µM. 370,000 tested, 0.75% active. AID 687016, 2013; in the data active = inhibition above about 21%;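 also: UHRF1 SRA domain binding a hemimethylated CpG hairpin DNA probe; 0% = median of test compound wells and 100% = reference inhibitor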
# Target sequence (Q96T88 whole entry, looked up, the tested form may be a part): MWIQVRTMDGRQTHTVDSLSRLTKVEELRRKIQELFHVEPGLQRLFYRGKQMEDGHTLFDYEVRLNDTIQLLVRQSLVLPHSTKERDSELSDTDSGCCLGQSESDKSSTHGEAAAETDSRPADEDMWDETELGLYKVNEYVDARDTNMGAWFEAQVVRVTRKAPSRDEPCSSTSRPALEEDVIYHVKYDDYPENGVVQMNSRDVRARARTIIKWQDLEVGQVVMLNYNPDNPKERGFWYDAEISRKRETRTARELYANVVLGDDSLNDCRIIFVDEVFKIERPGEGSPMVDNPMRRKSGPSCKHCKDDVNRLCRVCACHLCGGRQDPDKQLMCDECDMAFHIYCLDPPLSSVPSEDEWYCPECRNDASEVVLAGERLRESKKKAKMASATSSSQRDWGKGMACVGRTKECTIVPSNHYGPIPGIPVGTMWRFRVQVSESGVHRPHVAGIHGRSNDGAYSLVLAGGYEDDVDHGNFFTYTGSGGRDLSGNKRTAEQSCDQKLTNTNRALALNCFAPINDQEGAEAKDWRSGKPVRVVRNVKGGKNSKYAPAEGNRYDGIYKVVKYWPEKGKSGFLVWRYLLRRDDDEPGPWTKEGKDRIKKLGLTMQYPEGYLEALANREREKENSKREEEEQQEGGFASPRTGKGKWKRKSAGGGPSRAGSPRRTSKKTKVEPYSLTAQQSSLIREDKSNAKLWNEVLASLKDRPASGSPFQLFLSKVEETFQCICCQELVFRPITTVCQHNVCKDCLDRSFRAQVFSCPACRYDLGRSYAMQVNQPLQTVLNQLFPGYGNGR
# MBD2 inh – inhibitors of MBD2 binding to methylated DNA, primary screen, biochemical, TR-FRET, DNA-binding domain, human; MBD2 binding to methylated oligonucleotide; inhibition, % at 4.4 µM; 370,000 tested, 0.31% active; AID 686964, 2013; in the data active = inhibition above about 13%
# ABHD5 PLIN5 PPI – ABHD5-PLIN5 interaction inhibitors, primary screen, cell lysate, split luciferase complementation, luminescence | Perilipin-5 (Homo sapiens) + 1-acylglycerol-3-phosphate O-acyltransferase ABHD5 (Homo … | Split G. princeps luciferase complementation, 4 h | inhibition, % at 4 µM | 360,000 tested, 0.78% active;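 active = inhibition above the mean inhibition across every tested compound plus 3 SD, cut at about 22% in these data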;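 also: 0% = DMSO only wells and the 100% control is not disclosed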
# PRMT1 inh – PRMT1 methyltransferase inhibitors, primary screen, biochemical, fluorescence polarization; recombinant PRMT1, activity-based probe fluorescence polarization; AID 652257, 2013; inhibition, % at 2.79 µM; 370,000 tested, 1.3% active; Protein arginine N-methyltransferase 1 (Homo sapiens), Q99873;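 active = inhibition above about 21% made by adding two undisclosed values, limit read from the data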
# PRMT1 inh conf – PRMT1 methyltransferase inhibitors, confirmation, biochemical, fluorescence polarization, triplicate; shares compounds with PRMT1 inh; recombinant His-PRMT1, activity-based probe fluorescence polarization; inhibition, % at 2.79 µM; 3,300 tested, 42% active; AID 687036, 2013;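 active = mean inhibition across replicates above the hit cutoff derived for the earlier primary screen, cut at about 22% in these data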
# The depositor's hits bear a star; · = no result given; + = active, no number.
SMILES,rCAG binder,LEDGF integ inh,UHRF1 binding,MBD2 inh,ABHD5 PLIN5 PPI,PRMT1 inh,PRMT1 inh conf
C[C@H](CO)N1C[C@H](C)[C@@H](CN(C)C(=O)c2ccncc2)OCc2cn(nn2)CCCC1=O,0,1,8,-1,·,1,·
C[C@@H]1CN([C@H](C)CO)C(=O)c2cc(NS(=O)(=O)c3ccccc3)ccc2O[C@@H](C)CCCCO[C@@H]1CN(C)Cc1ccc(Cl)c(Cl)c1,6,-1,0,-3,·,4,·
CCOC(=O)C1CSc2[nH]c(=O)sc2C1c1ccccc1 (centres undefined),-3,1,-2,-4,-10,31*,-2
O=C(COC(=O)c1cccc(S(=O)(=O)N2CCCCC2)c1)NCc1ccccc1,-3,1,-2,0,9,-1,·
O=C(NC1CCC1)O[C@H]1CC[C@@]23CCCN2C(=O)CCC[C@H]3C1,·,2,-2,-3,·,-2,·
COC(=O)C1=C(C)N(Cc2ccccc2C(F)(F)F)C(=NCc2ccc(OC)cc2)NC1c1ccc(F)cc1 (centres undefined),8,4,-1,-5,·,-7,·
COC(=O)[C@]1(C#N)CC(=O)N(Cc2ccc(Cl)cc2)[C@@H]1c1ccc(OC)cc1,2,-3,1,0,·,-1,·
Cc1nccn1-c1ccc(NC(=O)[C@@H](Cc2ccccc2)NC(=O)[C@H]2O[C@@H](n3ccc(=O)[nH]c3=O)[C@H](O)[C@@H]2O)cc1,2,1,-1,0,·,-6,·
CN(C)S(=O)(=O)c1ccc2nc(COCc3nc4ccc(S(=O)(=O)N(C)C)cc4[nH]3)[nH]c2c1,·,2,5,-5,·,-5,·
Nc1ccc2c3c(cccc13)-c1ccccc1-2,4,-3,0,-1,-15,58*,61*
O=C(CSc1nccc(=O)[nH]1)Nc1ccc(S(=O)(=O)N2CCOCC2)cc1,3,2,-1,-4,-10,49*,9
COc1ccc(N2C(=O)CC(N3CCC(O)(c4cccc(C(F)(F)F)c4)CC3)C2=O)cc1 (centres undefined),-3,2,-1,2,3,61*,-3
O=C(N[C@@H](Cc1cccnc1)C(=O)N1CCC[C@H]1C(=O)NC1CCCC1)C1CC1,0,-3,3,2,·,0,·
O=C1/C(=C/c2ccco2)SC(=S)N1CCC(=O)N1CCCCC1CCO (centres undefined),25,13,12,5,-1,26*,1
CCOC(=O)c1c(CSC(=N)N)n(C)c2cc(Br)c(OC(C)=O)cc12,14,7,0,-2,17,2,·
CCc1ccc2[nH]c(=O)c(CN(CCN(C)C)C(=S)NCc3ccco3)cc2c1,-4,-2,-3,4,-5,33*,2
CN(C)c1ccc(C(=O)NCCc2ccccc2-c2ccccc2CCC(=O)NCc2ccccc2)cc1,3,6,-3,-2,·,-1,·
Cc1ccc(S(=O)(=O)N[C@H](C(=O)OCC(=O)NC(=O)Nc2ccc3c(c2)OCCO3)C(C)C)cc1,-3,-2,2,3,15,2,·
Cc1ccc2nc(SCC(=O)N/N=C/c3ccco3)cc(C)c2c1,3,3,-2,-2,-4,0,·
CC1(C)Cc2c(c(-c3ccco3)nc3sc4c(NCCO)ncnc4c23)CO1,21,8,-6,6,5,19,·
C[C@@H]1CC(=O)NN=C1c1ccc(NN=C(C#N)C#N)cc1,5,-2,1,0,·,6,·
N#Cc1c2c(c(=S)n(-c3ccccc3)c1N)CCCC2,-3,1,-4,-3,-6,26*,8
CCCOc1ccc(N2C(=O)CC(N3CCC(C(=O)OCC)CC3)C2=O)cc1 (centres undefined),-7,6,4,2,16,56*,6
COc1cccc(C2C3CN(C)CC=C3C(C#N)=C(N)C2(C#N)C#N)c1OC (centres undefined),-3,1,12,3,-10,1,·
CN(C)C(=S)Nc1ccc([N+](=O)[O-])cc1,0,2,-4,-5,-7,-3,·
SMILES,rCAG binder,LEDGF integ inh,UHRF1 binding,MBD2 inh,ABHD5 PLIN5 PPI,PRMT1 inh,PRMT1 inh conf
O=C(CSc1nccn(-c2cccc(F)c2)c1=O)Nc1ccc(Cl)cc1F,8,2,-6,0,-17,75*,69*
CC(C)C[C@@H]1COc2cccc(N3CCCC3)c2S(=O)(=O)N1,-1,0,0,-3,·,1,·
CC(C)(CNC(=O)c1cccc(S(=O)(=O)Nc2ccc(SC(F)F)cc2)c1)N1CCOCC1,21,-5,-1,4,-10,46*,66*
Cc1ccc2[nH]c(=O)c(C(c3nnnn3C3CCCC3)N3CCCc4ccccc43)cc2c1 (centres undefined),5,8,-3,-9,-14,35*,-3
Clc1ccc(OCc2nn3c(C4CCCCC4)nnc3s2)cc1,-3,7,2,2,-2,27*,1
CCOC(=O)C1=Nc2cccc3c(O)ccc1c23,-73,2,-19,-17,·,75*,80*
COc1ccc(C2c3sc(=O)[nH]c3SC3C(=O)N(c4ccccc4)C(=O)C32)cc1 (centres undefined),29,12,-9,-9,-29,27*,1
COC(=O)c1ccc(-n2c(C)ccc2-c2ccccc2)cc1,-1,-2,3,5,5,26*,8
O=S(=O)(Nc1cc(Sc2ncn[nH]2)c(O)c2ccccc12)c1ccccc1,22,34*,11,-4,-4,64*,111*
COc1ccc(C(C)=O)cc1COC(=O)C1CCN(C(=O)c2ccc(Cl)cc2)CC1,-2,0,-2,-4,3,+,5
O=C(Nc1sc2c(c1-c1nc3ccccc3s1)CCNC2)C(F)F,·,0,-20,4,·,5,·
Cc1ccc(-c2c3c([nH]c(=S)c2C#N)CCCC3)o1,26,8,7,-1,13,50*,31*
O=C(N/N=C/C=C/c1ccccc1[N+](=O)[O-])c1cccs1,-1,5,-1,-2,-3,-4,·
CC1(C)Cc2c(C#N)c(N)sc(=S)c2CS1,11,2,-9,-1,-17,31*,41*
CCOC(=O)N1CCN(C(=O)C[C@H]2C[C@@]3(C(=O)OC)C(=C[C@H](C4CCCC4)O[C@@H]3C)N(Cc3cccc4ccccc34)C2=O)CC1,8,3,0,-1,·,-1,·

# Screening data deposited in PubChem by The Scripps Research Institute Molecular Screening Center.
